In PubChem BioAssay (NCATS):
“And” between values parts separate entries of the source, which are not always exact repeats. Equal values may be shown once. Inconclusive results are not listed. The source made the active and inactive calls. Calls come from the whole dose curve; as a rule, active = well fitted curve in the direction sought with a large enough effect; inconclusive = small, poorly fitted or top-dose-only effect, or another doubt; inactive = no such curve, though single readings can be large; an effect the other way counts as inactive or inconclusive.

What was measured:
[1] = molecular target: Glutathione peroxidase 1 (Homo sapiens) (UniProt P07203); test: Primary qHTS Assay for Inhibitors of Recombinant Selenoprotein Glutathione Peroxidase 1 (GPX1) (AID 1845191); note: nearly all actives have a fitted effect of over 65% in size; for activity, negative = inhibition: % is set by controls: 0 for no effect and ±100 for the full control effect
Sequence of Glutathione peroxidase 1 (Homo sapiens) (P07203 whole entry, looked up): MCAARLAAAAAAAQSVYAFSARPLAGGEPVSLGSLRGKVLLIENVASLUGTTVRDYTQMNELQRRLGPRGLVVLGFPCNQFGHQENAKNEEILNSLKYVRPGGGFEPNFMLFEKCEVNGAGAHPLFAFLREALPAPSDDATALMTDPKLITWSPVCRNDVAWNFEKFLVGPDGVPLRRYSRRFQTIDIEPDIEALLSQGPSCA
Procedure, shortened: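 Recombinant GPX1 (10 nM final) was preincubated with compound for 30 min at room temperature, then reacted with 1 mM GSH, 0.5 mM CHP, 0.5 mM NADPH and 100 nM glutathione reductase; NADPH fluorescence (340/450 nm) was read at 0 and 15 min.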

[2] = molecular target: Phospholipid hydroperoxide glutathione peroxidase GPX4 (Homo sapiens) (UniProt P36969); test: Primary qHTS Assay for Inhibitors of Recombinant Selenoprotein Glutathione Peroxidase 4 (GPX4) (AID 1845192); note: nearly all actives have a fitted effect of over 65% in size; note: potency is the fitted concentration of half-maximal effect; for activity change, negative = inhibition: series mostly up to about 50 µM; % is set by controls: 0 for no effect and ±100 for the full control effect
Sequence of Phospholipid hydroperoxide glutathione peroxidase GPX4 (Homo sapiens) (P36969 whole entry, looked up): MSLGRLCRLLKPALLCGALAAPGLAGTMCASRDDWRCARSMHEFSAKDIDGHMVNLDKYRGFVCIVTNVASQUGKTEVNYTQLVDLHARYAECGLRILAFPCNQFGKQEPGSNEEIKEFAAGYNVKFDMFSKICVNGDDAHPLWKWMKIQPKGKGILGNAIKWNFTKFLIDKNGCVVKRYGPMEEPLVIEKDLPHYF
Procedure, shortened: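 GR-coupled readout: 100 nM GR, 1 mM GSH, 0.5 mM NADPH; NADPH fluorescence (ex 340/em 450 nm) read at t=0 and after 15 min RT. GPX4 200 nM, preincubated 30 min with compound; substrate 0.5 mM CHP.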

[3] = molecular target: Luciferin 4-monooxygenase (Photinus pyralis) (UniProt P08659); test: Primary firefly luciferase (FLuc) qHTS assay for identification of artifact compounds. (AID 1845220); note: nearly all actives have a fitted effect of over 60% in size; note: potency is the fitted concentration of half-maximal effect;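 for activity change, negative = inhibition: series mostly up to about 54 µM; plate controls were DMSO vehicle for no effect and no enzyme for full effect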
Procedure, shortened: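 qHTS, 15 min compound preincubation with substrate (10 uM luciferin, 10 uM ATP) at RT, then 10 nM FLuc; 5 min; luminescence; % inhibition vs no-enzyme/DMSO controls, 4-parameter Hill fit.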

[4] = Primary fluorescence-based thiol-reactive (MSTI) qHTS assay for identification of artifact compounds. (AID 1845221); note: nearly all actives have a fitted effect of over 65% in size; note: potency is the fitted concentration of half-maximal effect;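 for activity change, negative = thiol reactive: series mostly up to about 54 µM; thiol-reactive compounds lower the probe fluorescence signal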
Procedure, shortened: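 A multi-concentration qHTS design tested compounds against 4 uM MSTI, pH 7.4 phosphate-buffered saline. Plates were protected from light for 1 h at room temperature before imaging fluorescence.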

[5] = Primary redox qHTS assay for identification of artifact compounds. (AID 1845223);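 note: 0% = DMSO and 100% = reference compound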
Procedure, shortened: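 Amplex Red (25 uM) and HRP (250 mU/mL) in HBSS, with compounds for 15 min, then 250 uM DTT for 30 min, room temperature, dark. Fluorescence 525/598 nm read; normalized to DMSO and 10 uM DA3003; Hill fit.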

[6] = test system: Nanoluciferase (engineered Oplophorus gracilirostris luciferase); test: Primary Nanoluciferase (NLuc) qHTS assay for identification of artifact compounds. (AID 1845222);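 note: series mostly up to about 54 µM; 0% = DMSO and -100% = no enzyme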
Procedure, shortened: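 Luminescence read-out of secreted NLuc in S16 cell conditioned medium (1:55); compounds tested with 15 min RT preincubation, then Nano-Glo substrate 1:100, 5 min. % inhibition vs no-enzyme and DMSO controls, 4-parameter Hill fit.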

Cc1cc(Nc2ncnc3ccc(-c4ccc(CNCCS(C)(=O)=O)o4)cc23)ccc1Oc1ccn2ncnc2c1
inactive: Potency [1] | Potency [2] | Potency [3] | Potency [4] | Potency [5]

COc1cccc2c(NCc3ccccc3)nc(-n3c(N)nc4ccccc43)nc12
inactive: Potency [1] | Potency [2] | Potency [3] | Potency [6] | Potency [5]

C=CC(=O)N1CCC[C@@H](n2nc(-c3ccc(Oc4ccccc4)cc3)c3c(N)ncnc32)C1
inactive: Potency [1] | Potency [2] | Potency [3] | Potency [6] | Potency [5]

COc1cc(C)c(Sc2cnc(NC(=O)c3ccc(CNC(C)C(C)C)cc3)s2)cc1C(=O)N1CCN(C(C)=O)CC1 (stereo unspecified)
inactive: Potency [1] | Potency [2] | Potency [3] | Potency [4] | Potency [5]

C[C@@H]1COC(Nc2ccc3ncnc(Nc4ccc(OCc5nccs5)c(Cl)c4)c3c2)=N1
active: Potency [3] 19 µM
inactive: Potency [1] | Potency [2] | Potency [4] | Potency [5]

CCCCCN(CCC12CC3CC(CC(C3)C1)C2)C(=O)NCCCc1ccncc1
inactive: Potency [1] | Potency [2] | Potency [3] | Potency [6] | Potency [5]

Cn1c2ccccc2c2c3c(c4c5ccccc5n(CCC#N)c4c21)CNC3=O
inactive: Potency [3] | Potency [6] | Potency [5]

CNC(=O)c1ccccc1Nc1nc(Nc2ccc(N3CCOCC3)cc2OC)ncc1Cl
active: Potency [4] 1.89 µM
inactive: Potency [2] | Potency [3] | Potency [5]

CC(C)[C@H](C(=O)Nc1ccc(C(=O)NO)cc1)c1ccccc1
inactive: Potency [2]

Cn1c(=O)n(-c2ccc(C(C)(C)C#N)cc2)c2c3cc(-c4cnc5ccccc5c4)ccc3ncc21
inactive: Potency [2] | Potency [3] | Potency [4] | Potency [6] | Potency [5]

Cc1ccc2nc(NC(=O)CSc3nc4c(c(=O)n3-c3ccccc3)SCC4)sc2c1
inactive: Potency [2] | Potency [3] | Potency [4] | Potency [6] | Potency [5]

CNC(=O)c1ccc(-c2cnc3ncc(Cc4ccc5ncccc5c4)n3n2)cc1F
inactive: Potency [2] | Potency [3] | Potency [4] | Potency [6] | Potency [5]

COc1c(N2C[C@@H]3CCCN[C@H]3C2)c(F)cc2c(=O)c(C(=O)O)cn(C3CC3)c12
active: Potency [2] 18 µM

O=c1[nH]nc(Sc2ncc([N+](=O)[O-])s2)n1-c1ccc2c(c1)OCCO2
inactive: Potency [2]

Clc1cccc(-n2nnnc2NCc2ccccc2Oc2ccccn2)c1Cl
inactive: Potency [2] | Potency [3] | Potency [4] | Potency [6] | Potency [5]

COc1cccc2nc(-c3cccs3)nc(NN3C(=O)C=C(C)C3=O)c12
inactive: Potency [4] | Potency [6] | Potency [5]

COc1ccc(CC2c3cc(OC)c(OC)cc3CC[N+]2(C)CCC(=O)OCCCCCOC(=O)CC[N+]2(C)CCc3cc(OC)c(OC)cc3C2Cc2ccc(OC)c(OC)c2)cc1OC (stereo unspecified)
inactive: Potency [2]

Cc1ccc(C(=O)Nc2ccc(CN3CCN(C)CC3)c(C(F)(F)F)c2)cc1C#Cc1cnc2cccnn12
inactive: Potency [2] | Potency [4] | Potency [5]

COc1ccc2c(c1)CC[C@@H](CN(C)CC(=O)O)[C@H]2c1ccccc1
inactive: Potency [2] | Potency [3] | Potency [4] | Potency [5]

CC(C)(C)OC(=O)Nc1ccc(-c2cc(C(=O)NCCCCCCC(=O)NO)no2)cc1
inactive: Potency [2]

CNC(=O)c1c(F)cccc1Nc1nc(Nc2cc3c(cc2OC)CCN3C(=O)CN(C)C)nc2[nH]ccc12
inactive: Potency [2] | Potency [3] | Potency [6]
active: Potency [4] 1.06 µM

O=C(O)CCCc1c[nH]c2ccccc12
inactive: Potency [2] | Potency [3] | Potency [4] | Potency [6] | Potency [5]

Cc1cc(N2CCOCC2)cc2[nH]c(-c3c(NC[C@@H](O)c4cccc(Cl)c4)cc[nH]c3=O)nc12
active: Potency [4] 1.68 µM
inactive: Potency [3] | Potency [5]

CN(c1ncccc1CNc1nc(Nc2ccc3c(c2)CC(=O)N3)ncc1C(F)(F)F)S(C)(=O)=O
inactive: Potency [2]

CC(C)c1noc(N2CCC(COc3ccc(-c4ccc(S(C)(=O)=O)cc4)nc3)CC2)n1
inactive: Potency [2] | Potency [3] | Potency [4] | Potency [6] | Potency [5]

CN1CC[C@@H](c2c(O)cc(O)c3c(=O)cc(-c4ccccc4Cl)oc23)[C@@H](O)C1
inactive: Potency [2]

CCCNC(=O)Nc1ccc(Oc2ncnc3cc(OC)c(OC)cc23)cc1Cl
inactive: Potency [2] | Potency [3] | Potency [4] | Potency [5]

Cc1c(NC(=O)OC[C@@H]2COCCN2)cn2ncnc(Nc3ccc4c(cnn4Cc4cccc(F)c4)c3)c12
inactive: Potency [2] | Potency [3] | Potency [4] | Potency [6] | Potency [5]

C=CC(=O)Nc1cc2c(Nc3ccc(F)c(Cl)c3)ncnc2cc1OCCCN1CCOCC1
inactive: Potency [2]

CC(=O)c1c(C)c2cnc(Nc3ccc(N4CCNCC4)cn3)nc2n(C2CCCC2)c1=O
inactive: Potency [2] | activity change, negative = inhibition [3] 1.06% [at 6.45 µM] | activity change, negative = thiol reactive [4] 7.61% [at 6.41 µM] | activity, negative = inhibition [6] 0% [at 6.45 µM] | redox activity (% of DA3003) [5] -5.59% [at 6.41 µM]

Nc1nc(Nc2ccc(S(N)(=O)=O)cc2)nn1C(=O)c1c(F)cccc1F
inactive: Potency [2] | Potency [3] | Potency [4] | Potency [6] | Potency [5]

CCOc1ccccc1OCCNC(C)Cc1ccc(OC)c(S(N)(=O)=O)c1 (stereo unspecified)
inactive: Potency [2] | Potency [3] | Potency [4] | Potency [6] | Potency [5]

COc1c(OCCCN2CCOCC2)ccc2c3n(c(=NC(=O)c4cnc(N)nc4)nc12)CCN3
inactive: activity change, negative = inhibition [2] -4.71% [at 9.73 µM] and -19.4% [at 9.73 µM] | outcome [2] inactive [at 9.73 µM] | activity change, negative = inhibition [3] -4.27% [at 11.6 µM] | activity change, negative = thiol reactive [4] 32.5% [at 11.5 µM] | redox activity (% of DA3003) [5] -6.72% [at 11.5 µM]
